Compound activity (PubChem BioAssay)
Compounds with a hit are over-represented: about 4.6% of the library has one in this group of screens.
TRHR PAM: TRH receptor (human) allosteric enhancement; P34981; TRHR cells, fluo-8 calcium fluorescence, EC20 TRH enhancement; enhancement, % at 2 µM; actives 0.66% (n = 360,000); AID 493056; in the data active = enhancement above about 30%
Target sequence (P34981 whole entry, looked up): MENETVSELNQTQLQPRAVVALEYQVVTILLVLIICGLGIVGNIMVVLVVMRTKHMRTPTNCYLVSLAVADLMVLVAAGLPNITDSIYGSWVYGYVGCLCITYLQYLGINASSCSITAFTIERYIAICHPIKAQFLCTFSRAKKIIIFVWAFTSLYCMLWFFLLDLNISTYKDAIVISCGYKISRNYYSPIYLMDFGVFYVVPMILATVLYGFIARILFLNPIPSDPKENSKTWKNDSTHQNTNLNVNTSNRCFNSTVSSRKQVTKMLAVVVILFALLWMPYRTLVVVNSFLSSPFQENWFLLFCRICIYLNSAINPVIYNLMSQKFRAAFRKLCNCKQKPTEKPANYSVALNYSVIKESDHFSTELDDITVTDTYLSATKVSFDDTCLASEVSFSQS
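TRHR-expressing cells loaded with fluo-8 calcium dye were read kinetically (ex 480/em 530) during compound addition, then stimulated with an EC20 of TRH (10 nM final). Enhancement of the Gq-mediated intracellular calcium response was scored.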
Epigenetic reg: epigenetic control regulation, reporter derepression. murine LDR cells, GFP reporter derepression, 30 h. Potency, µM (top dose mostly 53.9 µM), actives largely listed as activators. actives 0.2% (n = 280,000); active = well fitted activation curve with a large enough effect; inconclusive = small, poorly fitted or top-dose-only effect; note: nearly all actives have a fitted effect of over 60% in size
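Murine LDR cells bearing a silenced CMV-driven GFP reporter were exposed to compound for 30 h at 37 C. After PBS washes, GFP-positive cells (20-120 um objects) counted by laser-scanning microplate cytometry.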
TRHR ag: TRH receptor (human) agonism; P34981; TRHR cells, calcium flux fluo-8, FDSS agonist mode; activation, % at 2 µM; actives 0.18% (n = 360,000); AID 493084
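TRHR-expressing cells loaded with fluo-8 calcium dye; 23 nL library compound pin-transferred, kinetic FDSS fluorescence (Ex 480/Em 530) recorded about 180 s for agonist-induced calcium release, before a 10 nM TRH EC20 addition for potentiator mode.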
D1 antag: blocks dopamine activation of the human D1 receptor; HEK293 TREx D1 cells, calcium flux, dopamine EC80; active compounds read low; activity change, negative = inhibition, % at 10 µM; actives 3.2% (n = 360,000); AID 504652; in the data active = activity change below about -30%
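Allosteric or orthosteric antagonism assessed as attenuation of the calcium response to EC80 dopamine, added 180 s after compound, in induced HEK293 Trex D1 cells loaded with no-wash calcium dye.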
D1 agonist: human D1 receptor agonism | HEK293 T-REx D1 cells, calcium flux, agonist mode | activation, % at 2 µM | actives 1% (n = 360,000) | AID 504660
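Inducible HEK293 T-REx D1 cells, force-coupled to calcium signalling, were plated at 4000 cells/well with tetracycline and held overnight at 30 C. After no-wash calcium dye loading, compound-evoked calcium rise over 180 s flagged agonists.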
D1 PAM: potentiators of human D1 dopamine receptor | HEK293 TREx D1 cells, calcium flux, dopamine EC20 potentiation | potentiation, % at 10 µM | actives 0.036% (n = 360,000) | AID 504651; in the data active = potentiation above about 30%
Large screens that a line does not name were inactive. Cut-off read from the data, not from the text of the source, unless noted: active = activation above about 30%; inactive = the rest.

COc1ccc(/C(N)=N/OC(=O)C2CCC(=O)N2S(=O)(=O)c2ccc(C)cc2)cc1 (centres undefined)	D1 antag -32
Cc1ccc(-n2c(=O)c3c(C)c(C(=O)N(C)C)sc3n(CC(=O)N(C)c3ccccc3)c2=O)cc1C	none
CCN1CCN(c2nc3c(S(=O)(=O)c4ccc(Br)cc4)nnn3c3ccsc23)CC1	none
Cc1ccc(C)c(CNC(=O)C2CCCCN2S(=O)(=O)c2ccc(F)cc2)c1 (centres undefined)	D1 antag -37, D1 agonist 44
N=C1SC(c2ccccc2)C(=O)N1c1ncc(Cc2ccccc2Cl)s1 (centres undefined)	D1 antag -43.2
O=C(NCC(c1ccc2c(c1)OCO2)N1CCN(c2ccccc2F)CC1)c1ccccc1F (centres undefined)	none
Cc1ccc(OCC(=O)NCC2(N3CCOCC3)CCCCC2)cc1C	none
O=c1[nH]c(=O)n(Cc2ccco2)c2c1C(C(F)(F)F)(C(F)(F)F)N=C(c1ccc(F)cc1)N2	D1 agonist 37 (no result: D1 antag)
COc1cccc(CNC(=O)CCCNS(=O)(=O)c2cccs2)c1	D1 antag -92
Cc1ccc(S(=O)(=O)N(C)Cc2ccc(C(=O)N/N=C/c3ccc(OC(F)F)cc3OC(F)F)cc2)cc1	none
COc1ccc(-c2ccc3c(n2)CCCN3C[C@H](O)CN2CCCc3nc(C)c(C)cc32)cc1	none (no result: TRHR PAM, TRHR ag, D1 antag, D1 agonist, D1 PAM)
COc1ccc(C2C=C(c3ccc(Cl)cc3)Nc3nc(NC(C)=O)nn32)cc1 (centres undefined)	D1 agonist 40
COc1ccc(-c2csc(NC(=O)CS(=O)(=O)c3ccccc3)n2)cc1	none (no result: Epigenetic reg)
O=C(Nc1nc2n(n1)C(c1ccccc1)C=C(c1ccc(Cl)cc1)N2)c1ccco1 (centres undefined)	D1 agonist 47
COc1ccc(NC(=O)Cn2nnnc2-c2ccccc2F)c(C)c1	none
O=C(Nc1ccc(N2CCN(Cc3ccccc3)CC2)cc1)c1ccco1	D1 antag -30.0 (no result: Epigenetic reg)
CSCCC(NC(=O)c1ccc(Cl)cc1)C(=O)OCC(=O)c1ccc[nH]1 (centres undefined)	D1 antag -34.5
O=c1[nH]c(=O)n(Cc2ccccc2)c2c1C(C(F)(F)F)(C(F)(F)F)N=C(c1ccco1)N2	none
O=C(Nc1ccc(Oc2cccc(C(F)(F)F)c2)nc1)c1ccccc1	none
Cc1nc(-c2ccc([S+](=O)([O-])N3CCN([S+](=O)([O-])c4c(F)cccc4F)CC3)s2)cs1	none (no result: Epigenetic reg)
Cc1cc(C)cc(N(CC(=O)NC2CCCCC2)C(=O)c2ccc(C)s2)c1	D1 antag -33
COc1cccc([C@@H]2Oc3ccc(Br)cc3C(=O)[C@H]2OC(=O)NCCOc2ccccc2)c1	none (no result: TRHR PAM, TRHR ag, D1 antag, D1 agonist, D1 PAM)
Cc1cc(C)n(-c2nc(SCCN(C)C)c3c4c(sc3n2)CCCC4)n1	TRHR PAM 38
O=C(Nc1ccccc1C(=O)O)c1ccc(NC(=O)C2CC2)cc1	none (no result: Epigenetic reg)
c1ccc(-c2ccccc2OCCN2CCCC2)cc1	none (no result: Epigenetic reg)
CCCCCOC(=O)C1=C(C)NC(=O)NC1c1ccccc1 (centres undefined)	D1 antag -36 (no result: Epigenetic reg)
Clc1cccc2c1Sc1ccccc1CC2N1CCNCC1 (centres undefined)	D1 antag -78, D1 agonist 57
O=C1NC(=S)/C(=C\c2ccc(-c3ccccc3Cl)o2)S1	none
N#CC1=C(N)SC(N)=C(C#N)C1Cc1ccccc1	none
Cc1nc(N2CCOCC2)c(C#N)c(C)c1Br	none
CCCCC/C=C\C/C=C\CCCCCCCC(=O)NCC(=O)O	none (no result: TRHR PAM, TRHR ag, D1 antag, D1 agonist, D1 PAM)
CC(C)(C)c1ccc(-c2n[nH]c(=S)n2Cc2ccccc2)cc1	D1 agonist 91.5 (no result: Epigenetic reg)
CCOc1nc(Nc2ccc(OC)cc2OC)nc(OCC)n1	D1 antag -30.8 (no result: Epigenetic reg)
CCc1ccc(C2c3c(oc4ccc(F)cc4c3=O)C(=O)N2CCc2ccc(OC)cc2)cc1 (centres undefined)	none
CCC(=O)NNc1nc2c(F)cc(F)cc2s1	D1 antag -35
Cc1ccnc(N=Cc2nc(-c3ccccc3Br)oc2O)c1	none
CCOc1ccc(S(=O)(=O)Nc2cccc(C(=O)NCC(c3ccccc3)N(C)C)c2)cc1 (centres undefined)	D1 agonist 35 (no result: Epigenetic reg)
Oc1cccc(/C=N\Nc2nncc(-c3ccccc3)n2)c1	D1 antag -37.0
COC(=O)c1ccc(NC(=O)CC2C(=O)N(c3ccc(Cl)cc3)C(=O)N2Cc2ccco2)cc1 (centres undefined)	none
C#CC(CC)(CC)NC(=S)Nc1ccc(S(N)(=O)=O)cc1	D1 antag -42.7
CNc1oc(-c2ccc(COc3ccc(C)cc3)o2)nc1C#N	none
Cc1ccc(C2(C)NC(=O)N(CC(=O)c3ccc4c(c3)OCCO4)C2=O)cc1 (centres undefined)	D1 antag -43.0 (no result: Epigenetic reg)
CCCN(C(=O)C1CCN(S(=O)(=O)c2c(C)noc2/C=C/c2ccc(C)cc2)CC1)c1ccccc1F	none
CC(C)(C)CC(C)(C)NC(=O)Nc1cccc([N+](=O)[O-])c1	D1 antag -41
CC(C)[C@@H](OCc1ccccc1)[C@H](C)/C=N\OC[C@@H](O)COCc1ccco1	none (no result: TRHR PAM, TRHR ag, D1 antag, D1 agonist, D1 PAM)
O=C(CN1C(=O)C2CC=CCC2C1=O)Nc1nc(-c2ccc(F)cc2)cs1 (centres undefined)	D1 antag -46 (no result: Epigenetic reg)
Cc1ccc(C)c(Cn2c3ccccc3c3cnn(CC(=O)NCCCN4CCOCC4)c(=O)c32)c1	D1 antag -30 (no result: Epigenetic reg)
O=C(CN1CCN(c2ccccc2F)CC1)c1c[nH]c2ccccc12	none
COc1ccc(CCNC(=S)Nc2ccccc2)cc1	D1 antag -36
O=c1[nH]c(CN2CCN(c3ccc(O)cc3)CC2)nc2scc(-c3ccc(Cl)cc3)c12	D1 antag -33
CCc1nnc(NS(=O)(=O)c2ccc(NC(=S)NC(=O)/C=C/c3ccc(OC)cc3)cc2)s1	D1 antag -30
COC(=O)CN1C(=S)N(c2ccc(OC)cc2)C(=O)/C1=C/c1ccc(N2CCOCC2)cc1	D1 agonist 33 (no result: D1 antag)
COCCCNC(=O)/C(C#N)=C/c1ccc(F)cc1	none
CCOC(=O)N1CCc2c(sc3c2c(=O)n(-c2ccc(F)cc2)c(=O)n3CC(=O)c2ccccc2)C1	none
CN=c1scc(-c2ccc(OC)cc2)n1/N=C(\C)c1cccnc1	D1 antag -54.7
NC1=NC2(CCN(Cc3ccccc3)CC2)n2c(nc3ccccc32)N1	D1 antag -43.2
Cc1ccc(S(=O)(=O)NCC(=O)N(CC(=O)NCc2ccco2)Cc2ccccc2)cc1	none (no result: Epigenetic reg)
CCN(CC(=O)Nc1ccccc1C(F)(F)F)C(=O)CN1C(=O)NC2(CCCCC2)C1=O	none (no result: Epigenetic reg)
CCC1N=C(SC)NC(C)=C1C(=O)c1ccccc1 (centres undefined)	none
COc1cc(-c2ccc(N=Nc3ccc4c(S(=O)(=O)O)cc(S(=O)(=O)O)c(N)c4c3O)c(OC)c2)ccc1N=Nc1ccc2c(S(=O)(=O)O)cc(S(=O)(=O)O)c(N)c2c1O	none (no result: TRHR PAM, TRHR ag, D1 antag, D1 agonist, D1 PAM)
Cc1c(NC(=O)c2cc(-n3cnnc3)ccc2Cl)cccc1-c1nc2ccccc2s1	D1 antag -39
COC(=O)c1c(NC(=O)c2nc(SCc3ccc(C)cc3)ncc2Cl)sc2c1CCCC2	none
